In the supplement of paper PMC11417369:
In all, about 25,000 sequences were measured (“ln(normalized median fluorescence intensity)”: median about 7.1, highest 2% from about 10 on). For the sample, the highest values were picked, then their nearest neighbours and some sequences at random.

system: PfSIP2 AP2 domain 1 (GST-tagged); assay: gcPBM binding intensity (ln(normalized median fluorescence intensity)); higher = stronger DNA binding
Outline: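 GST-tagged P. falciparum DNA-binding domains, expressed in E. coli (about 25 μg on average), were applied for 1 h to an Agilent 4 × 180k array of primer-extended double-stranded 36-bp intergenic genomic probes plus negative controls. The binding buffer was 1× PBS with 1% milk, 0.2 mg/ml BSA, 0.5% salmon testes DNA and 0.03% Triton X-100. Bound protein was detected with Alexa488 anti-GST antibody and scanned at 488 nm. Binding intensity is the highest Masliner-normalised natural-log median intensity across replicate spots of either probe orientation.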

Sequence	gcPBM binding intensity (ln)
ATAATATATGTATGTATGCACTTTTATTATTTTTTT	8.01
AGGATAAAAGTTATGGTGCATTAACCTATTTAAATA	10.2
ATATATAATAATTGTAGTACAATTAATAAATAAAAT [XGTACX_site3840]	7.08
CTCAAATGTTATTGTAGTACCTAAAAAATATATTCT [XGTACX_site1970]	6.97
AAAAAAAAAAAATACGTGCACTATGATATATTATAT	10.3
GATAAATAATAATAAGGTACACATAAAATATTCCTT [XGTACX_site2963]	6.86
AGGAATATAAAGTGCACACATAATTTGGGGGCAAAA [CACACA_site258]	11.7
TTTGGATAAAAAATATGTACACACATATAGATATCT [XGTACX_site5660]	6.9
GATTGATTATATGTGTGTACTTATATGTTAAAAAAA [XGTACX_site4784]	7.29
TTTTTGTTATTATGTGTGCACATATATATATATATA	9.79
CACCTCAATATTCACATACACACAATATCATCGAAG [CACACA_site1675]	7.33
CTATGCATTTATAGTGCATGTAAAATATAAGATAAT [TGCATGCA_site71]	10.3
TATATATCAATATTTACACACATGCGCCCACATAAA [CACACA_site7185]	7.57
AAGTAGTGTTAATACTGTACTTATATTTTTTATTAT [XGTACX_site8264]	6.92
AATTATATTTAGTATATGCACACTTTATGTTTGTTA [CACACA_site2025]	7.9
ATAAATAAATGGTGTTGTACTCTATTATATATATAT [XGTACX_site7835]	8.66
CCTTTCACATATAATACATGCATTATTATATATGAA [TGCATGCA_site287]	7.51
TATATTTATATCATCACACATTTTTTTTTTCTTTTT [CACACA_site6150]	6.58
AAATTAAAGATAAAAGTGCAAAATTATAAATTTATT	7.97
TAAATATAACAGAATAATATGTGGATTAATAAATGA [CACACA_negctrl_site438]	6.81
ATAATATATAATATAGTGCATTATTTATTAATTAAT [GTGCAC_site9852]	10.1
TTTTGCAATAATGTTGCACACTAAATAGTCATATAT [CACACA_site7977]	7.61
AAAATTAAAAAAATAAATACATTATATAATTAAAAA [CACACA_negctrl_site1426]	6.77
AGTCATATAAATAGTAGTACTGTGTGTGAAGAAAAA [XGTACX_site5056]	7.42

Sequence	gcPBM binding intensity (ln)
ATATATATTAAAAATAGTACATATAATAAAAATCAT [XGTACX_site4265]	7.11
CATTTTTTTTTATAAATACACACGTACGGGTGCATA [CACACA_site1569]	10.9
TATTATATATATGCACGTACAAAAATAATAAAGGTA [XGTACX_site3506]	7.71
ATGAATAAATTAAAAATGCACACTTTGATGGGTACA [CACACA_site2157]	7.46
ATCATATTTATATTGGTGCATTATGCATGAAATTTA [GTGCAC_site9571]	9.94
TATAAGAGGATATATACACACAAAAATATGTACAGT [CACACA_site6885]	7.07
CAAAAAAAAAAAAAAACACACATTAAATTATAAAGA [CACACA_site2613]	6.77
TTTTTTTTTTTTTTGTGTACATATAATGCACATTAT [XGTACX_site6505]	8.07
CATTTTCATTTTAAGGTGCATTAATATTTATTTTAA [GTGCAC_site9437]	10.4
AATATTAAACAAAATAAATATATAAAAAATAAATAA [GTGCAC_negctrl_site93]	6.79
GATGTTTCTATTTTAGTGCATTTTAAATAAATAAAT	9.4
TACGTCTTTTTTTTGGTGCATAATTTTTTTGTACAA	10.9
AAAATAAAAAGAAAAAGAAAAAAGGGGGGGTAGGGG [CACACA_negctrl_site1048]	7.86
AATATAATATAATGCACACATAAAAAAAAAAAAAAA [CACACA_site304]	7.47
AAATGTTGAAAAATATGTACATATTATATATATTAT [XGTACX_site1165]	7.1
TATATTAACAAAATGGTGCAATAATTTCTATATTGT [GTGCAC_site9430]	9.87
TGTGCGGAAATAAGTGCACACATAGATATATGTATT [CACACA_site9227]	10.8
TGGGAAAAAATATATGCACACCCCCCAAAAAAAAAA [CACACA_site8696]	10.8
TATTTATGCACGCGTGCACACACATATGAAAAAAGG [CACACA_site9090]	10.4
TAAAAAAAAACATATACACACAAAAACGTACACATA [CACACA_site1354]	7.29
ATATATGACTAATAAAGTACATACTTCATATAATTA [XGTACX_site6699]	7.06
TGAAATTTTATTAATGTGCACATATATTTATTGTTC	8.56
TATATATATTTAAGGTGTACATAAATAACAAAATAT [XGTACX_site2641]	7.47
CACCCGCACGTATTTGCACACATTGCCACGTAATTA [CACACA_site5786]	7.76

Sequence	gcPBM binding intensity (ln)
GCAAGGTCCACACTGGTGCATTAAAAATAAAATATA [GTGCAC_site9956]	10.4
ATAAAATAAAATAAATGTACACGAAAAAAAATATTT [XGTACX_site3747]	7.25
CCTTTATAAAAAAGTAGTACACAATGAATTTATAAT [XGTACX_site5523]	7.1
TTGTTCTTTTTTTTTTTATTTTTTAATTTGAAAAGA [CACACA_negctrl_site209]	7.03
TCAAATATTCATAAATGTACATTTATTTTTCTCCTT [XGTACX_site5827]	6.74
GGGTTTTTTATTAATACATGCATGGAAACGCACTAT [TGCATGCA_site1000]	10.3
TGTACACCCAGAAATGCACACACATATATATATATA [CACACA_site8716]	9.53
ACATATATATATATATATAATATTTTATATTTATTA [CACACA_negctrl_site713]	7.49
AAATAAAAGATATTTTTACACACTTTTGATGAGATC [CACACA_site9000]	6.75
AAATGAACAAGTGGCACACACACATTCTAACTAATT [CACACA_site3203]	6.93
TATTAATTATAAGATGCATGTGCAAAAATATGTTCC [TGCATGCA_site51]	7.6
AAAGGTTTATATGATACACACATAAGTGATCAGGTT [CACACA_site190]	6.75
GGAACTTTTGGAGGTGCATGCGGAGCAATCTTTTCA [TGCATGCA_site454]	10.6
AATAATATATGGTGTACACAAAAGTATAAATAATTT [CACACA_site5338]	7.15
CTATAAATATTTTATTGTACACACTTTTTATGAATG [XGTACX_site6711]	7.22
TGGAGGTCAGTTCACAGTACCCAGAAAACTCTACGA [XGTACX_site2561]	6.58
CCATATTTAATAAAATGTACTCATTCTTTTATTTTA [XGTACX_site7802]	7.11
TTCTTTTTTTTTAAAACAAACAAACAAACAAACAAA [CACACA_negctrl_site832]	7.06
GCACATTTTTTTATCACACATATAATTACAATATAA [CACACA_site5585]	7.74
TATAAGGCAATAATAGTGCACTAAGATATATAATGA	10.6
TAATATAATCTGAGTGCACACAAATAAATAAACATA [CACACA_site8032]	10.3
ATCTTAACTCTATGCACACATAAAAGTATATAAATA [CACACA_site2256]	7.7
CATTATGTACAAAAAGTGCAATATATATTAACACTG	8.23
TATGAATTTATCTACAACATTTGAAATAAATTAAAA [CACACA_negctrl_site79]	6.72

Sequence	gcPBM binding intensity (ln)
AACTCATAGGAGTGTGCACACAAAAAATTAAAAAAA [CACACA_site8996]	9.24
AAAATACACGCATACACACACACACCCACCCATATA [CACACA_site639]	7.14
TATACGTAATAATATGCACACAAATAAACTTTATAA [CACACA_site9166]	8.88
GTTTGAATATATCAGGTGCATTTATAATTCATATGA	10.5
AGGTAGAAAAAAGACACACACATTAGATATTTATAT [CACACA_site6313]	6.87
CATACACATTTCATATGTACATAGATTGAAGGGAAG [XGTACX_site116]	7.21
TTGATTATAATTAGTACACACAAAATACATGCGGGG [CACACA_site2277]	7.82
TATACAGATAAATACACACACACATATATATATATA [CACACA_site4845]	9.39
ATATATCATGCCAAGGGTACAAATGTGTAGTTGAAA [XGTACX_site2820]	7.16
TATATGTTTACTTAATGTACTTACATTTTTATAACA [XGTACX_site1100]	6.91
TTGTATCCTTAATGCATGCACCAAATAACAAAAGTA	10.6
ACATTTAAAATTTATGCATGTGGTGTTTTGTATATA [TGCATGCA_site534]	7.26
TGTATTAAAAATTTGGTGCAACTTTTACATAATAAT	10.5
TAATAATTAATTAATATAATATTTTTTCATAATTAT [XGTACX_negctrl_site602]	6.82
ATGGTTATATTTGAAGTGCAAAAAAAAATATATGTA	8.55
ATGCATAAAAGAAATACACACATAAATATATAAATA [CACACA_site2163]	7.02
TTTTTATTTTATAATATATTCCTTTTCCTTTCTTTC [CACACA_negctrl_site245]	6.64
TAAAAGAAATAATATACACACATATATAAAAATAAA [CACACA_site1329]	6.86
TAAAAACAAAAATGTTGTACATAATATAAAACAATT [XGTACX_site6380]	7.04
ATCTTATATCGTAGAGATTTTTTTTTTTTTTCATTT [XGTACX_negctrl_site140]	6.7
ATTTTTTAAATTTAAACACACATTTTGTATATGTTT [CACACA_site1654]	7.02
